SARS PLpro yeast: SARS-CoV PLP inhibition in yeast. S. cerevisiae expressing SARS-CoV PLpro, growth rescue. hit rate 0.19% among 330,000. Potency, µM (top dose mostly 32.9 µM), for the others: at the top dose activity, positive = growth rescue, actives largely listed as activators; calls by dose curve; further: 0% is about no effect; nearly all actives have a fitted effect of over 55% in size
Pf growth 48h: inhibits P. falciparum growth in the first generation, 48 h; P. falciparum luciferase growth in erythrocytes, 48 h; AID 504832; Potency, µM (titrated, usually from 28.7 µM), for the others: top-dose activity change, negative = inhibition, hits mostly inhibitors; hit rate 5.9% among 310,000; further: on the % scale 0 is the no-effect control and ±100 the full control effect
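In quantitative HTS format, infected erythrocytes bearing luciferase-reporter parasites were treated for a single generation at 37 C. Luminescence after adding detection reagent served as the growth measure.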
Pf growth 96h: P. falciparum growth inhibition at 96 hours. P. falciparum luciferase reporter growth, 96 h. AID 504834. Potency, µM (series often up to 28.7 µM), without a hit: at the highest dose activity change, negative = inhibition, hits mostly inhibitors. hit rate 6.9% among 320,000; further: on the % scale 0 is the no-effect control and ±100 the full control effect
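Delayed-death screen, second-generation endpoint: infected erythrocytes, 2% hematocrit, 0.05% parasitemia final; 96 hours at 37 C, 5% CO2; luciferase detection reagent; luminescence decrease equals reduced growth.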
Sm TGR inh: blocks Schistosoma mansoni thioredoxin glutathione reductase; purified TGR, DTNB reduction, TNB absorbance 405 nm; Potency, µM (top dose mostly 114 µM), without a hit: at the highest dose activity change, negative = inhibition, actives largely listed as inhibitors; hit rate 3% among 360,000; further: on the % scale 0 is the no-effect control and ±100 the full control effect; nearly all actives have a fitted effect of over 60% in size
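First, TGR (20 nM dispensed) and NADPH were mixed with compound. Second, a 15 min room-temperature incubation followed. Third, further NADPH and then DTNB were added to start the reaction. Finally, TNB absorbance was monitored kinetically.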
* = called active by the depositor; [ ] = remark or other dose. Most compounds without a hit are left out; they make up all but 12% or so of the library. Unless noted, the call rests on the fitted dose curve; in most records, active means well fitted curve in the direction sought with a large enough effect; inconclusive means small, poorly fitted or top-dose-only effect, or another doubt; inactive means no such curve, though single readings can be large; an effect the other way counts as inactive or inconclusive. Potency means the concentration at half of the fitted maximal effect.

`CCOc1ccc(NC(=O)C(CC(=O)O)Cc2ccc(Br)cc2)cc1` (stereo unspecified) gave SARS PLpro yeast 0%, Pf growth 48h 3%, Pf growth 96h 9.3µM* and Sm TGR inh 3%.
Screening CCOc1ccc(CN2C(=O)c3ccccc3Sc3ccc(C(=O)O)cc32)cc1 returned Sm TGR inh 4%.
O=[N+]([O-])c1cccnc1N1CCCNCC1 was read as SARS PLpro yeast -3%, Pf growth 96h 18% and Sm TGR inh 50µM*.
`COc1c(C)cc(Br)cc1C(=O)NC(=S)Nc1ccc(Cl)c(C(=O)O)c1` gave SARS PLpro yeast 0%, Pf growth 48h -7%, Pf growth 96h 17% and Sm TGR inh -31%.
Screening CC(=O)Nc1ccc(S(=O)(=O)N(C)CC(=O)Nc2cccc(S(=O)(=O)N3CCCC3)c2)cc1 returned SARS PLpro yeast 1%, Pf growth 48h inconclusive, Pf growth 96h inconclusive and Sm TGR inh 3%.
Screening CC1CCN(CC(=O)Nc2ccc(S(=O)(=O)N3CCCC(C)C3)cc2)CC1 (stereo unspecified) returned SARS PLpro yeast 7%, Pf growth 48h inconclusive, Pf growth 96h 110% and Sm TGR inh -13%.
Screening Cc1nn(-c2ccccn2)c(C)c1Oc1ccccc1O returned SARS PLpro yeast 10%, Pf growth 96h 2.6µM* and Sm TGR inh 6%[11.4 µM].
For COc1ccc(CNC(=O)c2cccn2-c2nnc(N3CCCCC3)s2)c(OC)c1 the results were Sm TGR inh 0%.
CN1CC(=O)NC1=NC(=O)C12CC3CC(CC(C3)C1)C2 was read as SARS PLpro yeast 10%, Pf growth 48h inconclusive, Pf growth 96h 12µM* and Sm TGR inh -3%.
Screening CCC1=C(OC(=O)N(CC)CC)N2C(=O)OC(=NCCc3c[nH]c4ccccc34)[C@]2(Cc2ccccc2)[C@H]2C1=CC[C@H]1C(=O)N(C)C(=O)[C@H]12 returned SARS PLpro yeast 3%, Pf growth 48h 10µM*, Pf growth 96h 12µM* and Sm TGR inh -23%.
CCSc1nnc2c(n1)OC(c1ccc(C)cc1)N(C(C)=O)c1ccccc1-2 (stereo unspecified) was read as Sm TGR inh -7%.
Screening COc1cccc(S(=O)(=O)NCc2ccc(C(=O)N3CCN(c4ccccc4OC)CC3)cc2)c1 returned SARS PLpro yeast 5%, Pf growth 48h 7.4µM*, Pf growth 96h inconclusive and Sm TGR inh 0%.
Screening COc1ccc(/C=N/NC(=O)c2ccoc2C)cc1OC returned SARS PLpro yeast 10%, Pf growth 48h 70%, Pf growth 96h 14% and Sm TGR inh -4%.
Screening COc1ccccc1OCC(=O)NCCS(=O)(=O)N1CCN(c2ccccc2OC)CC1 returned Sm TGR inh 2%.
COc1ccc(-n2ccnc(SCC(=O)NCc3ccccc3Cl)c2=O)cc1 was read as SARS PLpro yeast 1%, Pf growth 48h -7%, Pf growth 96h 20% and Sm TGR inh -8%.
`Nc1ccccc1Nc1nc2ccccc2[nH]1` gave SARS PLpro yeast -2%, Pf growth 48h 66%, Pf growth 96h 10µM* and Sm TGR inh -16%.
Cn1cnc([N+](=O)[O-])c1Oc1cccc2ccccc12 was read as SARS PLpro yeast inconclusive, Pf growth 48h -20%, Pf growth 96h inconclusive and Sm TGR inh 25µM*.
CC1(C)CC(=O)C(C=NCCN2CCN(C3CC(=O)N(c4ccc(Br)cc4)C3=O)CC2)=C(O)C1 (stereo unspecified) was read as SARS PLpro yeast -4%, Pf growth 48h 31%, Pf growth 96h 13µM* and Sm TGR inh 50µM*.
Screening COc1ccc(NC(=O)CN2CCC(C)CC2)cc1 returned SARS PLpro yeast 4%, Pf growth 48h 31% and Sm TGR inh -3%.
For O=C(Nc1cccc(C(F)(F)F)c1)c1ccc2c(c1)nnn2C1CCCC1 the results were Sm TGR inh 12%.
For Cc1ccc(-n2nnnc2CNC(=O)C(C)C)cc1C the results were Sm TGR inh 4%.
For CCOC(=O)c1c(C)[nH]c(C)c1S(=O)(=O)N1CCC(C(=O)NCc2cccc(C)c2)CC1 the results were Sm TGR inh 2%.
Screening Fc1ccc(CNc2nc(-c3cccnc3)nc3ccccc23)cc1 returned SARS PLpro yeast -13%, Pf growth 48h 12µM*, Pf growth 96h inconclusive and Sm TGR inh -13%.
For COC(=O)c1c(C)oc(C)c1S(=O)(=O)N1CCCCC1 the results were SARS PLpro yeast -1%, Pf growth 48h 0%, Pf growth 96h 28% and Sm TGR inh 40µM*.
`O=CC1=C(c2ccccc2)Oc2ccccc2O1` gave SARS PLpro yeast -31%, Pf growth 48h 2%, Pf growth 96h inconclusive and Sm TGR inh 7%.
For Cc1cccc(-c2nc(CS(=O)CC(=O)N3CCN(C)CC3)c(C)o2)c1 (stereo unspecified) the results were SARS PLpro yeast 3%, Pf growth 96h 7.4µM* and Sm TGR inh inconclusive.
For CCCCCCCCCCCCCC[N+](C)(C)C the results were Pf growth 48h 0.95µM* and Pf growth 96h 0.95µM*.
For COc1ccc([C@@H](C)NC(=O)c2ccc3oc(C(C)C)nc3c2)cc1 the results were Pf growth 48h 47%, Pf growth 96h 0.66µM* and Sm TGR inh 8%.
For COCCCN(C(=O)c1ccco1)c1nc(-c2cc(OC)ccc2OC)cs1 the results were SARS PLpro yeast 0% and Sm TGR inh 89µM*.
CCCc1cc(C(=O)Nc2cccnc2Cl)no1 was read as SARS PLpro yeast -18%, Pf growth 96h 12µM* and Sm TGR inh 2%.
For CCc1ccccc1NC(=S)NCC1CCN(c2ccc(OC)cc2)C1 (stereo unspecified) the results were SARS PLpro yeast 0%, Pf growth 48h 12µM*, Pf growth 96h inconclusive and Sm TGR inh 8%.
For COc1ccc(CCNC(=O)CSc2nnc(-c3ccco3)c(-c3ccco3)n2)cc1OC the results were SARS PLpro yeast 3%, Pf growth 48h -15%, Pf growth 96h 34% and Sm TGR inh 2.2µM*.
For Cc1ccc(S(=O)(=O)N2CCCCC2)cc1NC(=O)COC(=O)c1cc[n+]([O-])cc1 the results were SARS PLpro yeast -5%, Pf growth 48h -13%, Pf growth 96h inconclusive and Sm TGR inh -1%.
`Cc1ccc(NC2CCCN(C(=O)c3cn4cccc(C)c4n3)C2)cc1C` (stereo unspecified) gave SARS PLpro yeast -5%, Pf growth 48h 8%, Pf growth 96h 4.1µM* and Sm TGR inh -17%.
CCOc1cccc(-c2nn(-c3ccccc3)cc2/C=C(/C#N)C(=O)NCCCn2ccnc2)c1 was read as SARS PLpro yeast -18%, Pf growth 48h 2.6µM*, Pf growth 96h inconclusive and Sm TGR inh 5%.
For CCOc1ccc(C(=O)NCC(=O)Nc2ccc3c(c2)OCO3)cc1OCC the results were SARS PLpro yeast 1%, Pf growth 48h inconclusive, Pf growth 96h 39% and Sm TGR inh -22%.
For CCc1oc2ccccc2c1C(=O)c1cc(I)c(O)c(I)c1 the results were Pf growth 48h -15% and Pf growth 96h 1.9µM*.
Screening O=C(OCc1nc(-c2ccccc2Cl)no1)c1ccco1 returned SARS PLpro yeast 2%, Pf growth 48h 5%, Pf growth 96h 6% and Sm TGR inh 0%.
